According to article PMC4336329 (PLoS ONE, 2015):
Among all 310,000 compounds or so, about 2,200 (0.71%) showed an effect of 50% or more. The effect is printed as a negative number. Only a selection was taken, and strong results are over-represented in it overall.

target: human ether-à-go-go-related gene (hERG) potassium channel (human, UniProt Q12809); test: primary screen, population patch clamp on CHO cells stably expressing hERG; higher = less effect of the substance
Sequence (Q12809 whole entry, looked up): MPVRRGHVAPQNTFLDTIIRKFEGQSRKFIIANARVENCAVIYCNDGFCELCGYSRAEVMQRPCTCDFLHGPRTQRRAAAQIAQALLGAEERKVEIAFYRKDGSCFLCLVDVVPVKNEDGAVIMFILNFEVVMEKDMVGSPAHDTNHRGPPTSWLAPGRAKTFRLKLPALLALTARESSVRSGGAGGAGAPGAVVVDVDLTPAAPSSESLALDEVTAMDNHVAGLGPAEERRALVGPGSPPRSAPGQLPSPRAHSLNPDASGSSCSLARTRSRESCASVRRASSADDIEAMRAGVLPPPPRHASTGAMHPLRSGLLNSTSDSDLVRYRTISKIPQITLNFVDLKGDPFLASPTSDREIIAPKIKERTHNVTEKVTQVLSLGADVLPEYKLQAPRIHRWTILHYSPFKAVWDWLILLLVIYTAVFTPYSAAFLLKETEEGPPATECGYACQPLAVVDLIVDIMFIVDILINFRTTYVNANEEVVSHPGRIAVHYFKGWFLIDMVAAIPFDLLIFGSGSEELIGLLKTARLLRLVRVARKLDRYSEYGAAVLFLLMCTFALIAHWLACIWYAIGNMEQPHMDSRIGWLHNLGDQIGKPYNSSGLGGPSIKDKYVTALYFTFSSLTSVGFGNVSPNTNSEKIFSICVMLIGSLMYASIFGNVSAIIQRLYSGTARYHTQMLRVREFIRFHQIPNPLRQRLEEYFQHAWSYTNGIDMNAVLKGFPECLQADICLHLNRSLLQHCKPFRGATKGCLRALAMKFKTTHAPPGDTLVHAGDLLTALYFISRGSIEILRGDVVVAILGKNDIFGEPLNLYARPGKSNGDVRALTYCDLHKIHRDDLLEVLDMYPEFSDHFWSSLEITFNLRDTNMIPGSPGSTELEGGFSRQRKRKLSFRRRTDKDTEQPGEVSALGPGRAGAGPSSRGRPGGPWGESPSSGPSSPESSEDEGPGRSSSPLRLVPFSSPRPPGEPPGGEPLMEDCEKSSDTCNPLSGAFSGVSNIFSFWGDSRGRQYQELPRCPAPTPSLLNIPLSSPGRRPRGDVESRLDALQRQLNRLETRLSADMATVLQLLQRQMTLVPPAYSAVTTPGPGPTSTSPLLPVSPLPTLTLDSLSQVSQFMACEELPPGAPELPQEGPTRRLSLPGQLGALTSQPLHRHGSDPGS

Row | Compound | hERG current change (%, negative = inhibition) at 1uM [%]
1 | CCCCN(CCCC)CC(O)COc1ccccc1C(=O)Nc1ccccc1 (stereo not drawn) | -55
2 | CCn1c(SCC(=O)Nc2ccccc2OC)nc(O)cc1=O | 10
3 | COc1ccccc1NS(=O)(=O)c1ccc(C)c(C(=O)NCC2CCCO2)c1 (stereo not drawn) | -14.5
4 | Cc1onc(-c2ccccc2)c1C(=O)OCc1nnc(-c2ccc([N+](=O)[O-])cc2)o1 | -51.2
5 | Cc1ccc(-n2c(SCC3CNC(=O)O3)nnc2-c2ccccc2)cc1C (stereo not drawn) | 0.305
6 | CCCc1ccc(-c2cc(C(=O)NCCc3ccc(S(N)(=O)=O)cc3)c3ccccc3n2)cc1 | 16.3
7 | O=C(/C=C/c1ccc(F)cc1)N1CCCN(C(=O)/C=C/c2ccc(F)cc2)CC1 | -84.7
8 | Clc1cccc(OCCN2CCOCC2)c1.O=C(O)C(=O)O | 5.84
9 | Cc1noc(N)c1C(=O)Nc1ccc(C(C)(C)C)cc1 | -5.42
10 | COc1ccc(C2OC(=O)CC2C(=O)N2CCN(c3cc(Cl)ccc3C)CC2)cc1OC (stereo not drawn) | 7.68
11 | COc1ccc(C(=O)NC(=O)NC2(C(Cl)(Cl)Cl)OCCO2)cc1 | 8.1
12 | O=C(CCCCCBr)N1CCC(CC2CC(c3ccc(Cl)cc3)=NO2)(C(=O)NCC2CCCCC2)CC1 (stereo not drawn) | -37.5
13 | Cn1c(-c2ccc(F)cc2)cnc1NCc1ccc(C#N)cc1 | -22.9
14 | Cc1ccccc1C(=O)c1cccn1CC(=O)NCCCN1CCc2ccccc2C1 | -70
15 | Cn1c(CN2CCCCC2)nc2cc(NS(=O)(=O)c3ccc(Cl)cc3)ccc21 | -9.75
16 | CCOC(=O)/C(N=Nc1sc(C(=O)OC)c(C)c1C(=O)OCC)=C(\O)CCl | 14.4
17 | COc1ccc(C(=O)NC2CCCCC2)cc1OC1CCN(C(C)C)CC1 | -30.9
18 | CCOc1ccc(N2C(=O)CC(N3CCN(C4CCc5ccccc5C4)CC3)C2=O)cc1 (stereo not drawn) | -65.5
19 | COc1ccc(C)cc1C1=Nc2ccccc2C1(C)C | 13.4
20 | CCCc1[nH]n(-c2ccc([N+](=O)[O-])cc2)c(=O)c1C=NCCN1CCNCC1 | -9.24
21 | CCOC(=O)C1(Cc2ccccc2)CCCN(CCCn2cccn2)C1 (stereo not drawn) | 3.88
22 | CC1CC(C)CN(Cc2nc(N)nc(Nc3ccccc3)n2)C1 (stereo not drawn) | -52.3
23 | Cl.c1ccc(Cn2nnnc2CN2CCCC2)cc1 | 10.1
24 | CCOC(=O)N1CCN(CC(=O)Nc2ccc(F)cc2)CC1 | -73
25 | CCOC(=O)C1CCN(CC(=O)c2c(C)[nH]c3cc(C)ccc23)CC1 | -26.8
26 | CN(/N=C/c1ccc(Cl)cc1)c1ncc(Cl)cc1C(F)(F)F | 14.6
27 | O=C(NN1C(=O)c2ccccc2NC1c1ccco1)c1ccccc1 (stereo not drawn) | 4.38

Row | Compound | hERG current change (%, negative = inhibition) at 1uM [%]
28 | Cc1cc(C)nc(-n2nc(C)cc2NC(=O)CN2CCc3ccccc3C2)n1 | -26.4
29 | CN1CCN(c2nc(-c3ccncc3)nc3ccccc23)CC1 | -64.9
30 | Cc1nc(OCc2c(C)noc2C)c2ccccc2n1 | 13.1
31 | CN1C(=O)[C@@H]2[C@H](C1=O)[C@@H]1C(=O)Nc3ccccc3C(=O)N1[C@@H]2c1ccc(Br)cc1 | -16.7
32 | CCCCNc1ccccc1C(=O)OCC(=O)Nc1ccc(S(N)(=O)=O)cc1 | 0.586
33 | CCN1CCN(c2nc(-c3ccncc3)nc3ccccc23)CC1 | -75.6
34 | Cc1cc(NC(=O)c2cc(-c3ccccc3)on2)n(-c2ccccc2)n1 | 7.88
35 | C[n+]1c2n(c3ccccc31)N=C(c1cc(C(C)(C)C)c(O)c(C(C)(C)C)c1)CS2.[Br-] | -63.5
36 | COc1cccc(C(=O)N2CCN(CCCc3ccccc3)CC2)c1OC.O=C(O)C(=O)O | -4.87
37 | Cc1ccc(OCC(O)CN2CCN(CC(O)COc3ccc(C)cc3)CC2)cc1 (stereo not drawn) | -8.83
38 | Cl.O=C(NCCCn1ccnc1)c1cc(Cl)cc(Cl)c1 | 4.65
39 | CC(=O)N1CCc2cc(Br)cc(S(=O)(=O)N3CCc4ccccc43)c21 | -1.76
40 | CCOC(=O)C1CCN(C(=O)c2sc3nc(C)nc(N4CCC(C)CC4)c3c2C)CC1 | -1.96
41 | COc1ccc(NC(=O)NC2CC3CCCC(C2)N3Cc2ccccc2)cc1 (stereo not drawn) | -17.4
42 | CCN(CC)c1nc2ccccc2c(N)c1-c1ccccc1.O=C(O)C(=O)O | -53.9
43 | Cc1cc(/C([O-])=C(/C(=S)Nc2ccc(F)cc2)[n+]2ccccc2)c(C)n1-c1ccc(F)cc1 | -1.77
44 | CCN(CC)S(=O)(=O)c1cc(C(=O)Nc2cccnc2)ccc1Cl | -40.3
45 | COc1ccccc1CCCNC(=O)C1CCC(=O)N(CCc2ccc(Cl)cc2)C1 (stereo not drawn) | -3.88
46 | CC(CCc1ccccc1)NC(=O)C1CCCN(c2nnc(-n3cccc3)s2)C1 (stereo not drawn) | -7.23
47 | Cc1ccc(Nc2nc(N)nc(CN3CCN(c4ccccc4)CC3)n2)cc1Cl | -10.8
48 | CCCCCCCCCCCCCCCC(=O)OC/C=C(C)/C=C/C=C(C)/C=C/C1=C(C)CCCC1(C)C | 10.2
49 | Cn1c(N2CCN(S(=O)(=O)c3ccc(Cl)cc3)CC2)nc2ccccc21 | -23.2
50 | CCc1ccc(CN2CCC(N3CCC(C(=O)N4CCCC4)CC3)CC2)o1 | -28.3
51 | Cc1c(C(=O)N2CCOCC2)[nH]c2ccc(OCc3ccccc3)cc12 | -1.19
52 | O=C(c1ccccc1)c1ccc(NCCCn2ccnc2)c([N+](=O)[O-])c1 | -65.4
53 | CC1C(=O)C(C)C(c2ccc([N+](=O)[O-])cc2)NC1c1ccc([N+](=O)[O-])cc1 (stereo not drawn) | -4.32
54 | CCOC(=O)C1=C(C)NC(C)=C(C(=O)OCC)C1c1ccc(Br)o1 | 9.3
